Source: PubChem (National Center for Advancing Translational Sciences (NCATS))
Compounds with a hit are over-represented: about 0.36% of the library has one in this group of screens.
CXXC DNA block: MLL CXXC-DNA interaction inhibition. Q03164. MLL-CXXC / FITC-HOXA9 DNA fluorescence polarization. Potency, µM (titrated, usually from 115 µM), most hits filed as inhibitors. 0.037% of 290,000 active; active = well fitted inhibition curve with a large enough effect in the polarisation, with a control signal flat, not every such curve was filed as active; inconclusive = small, poorly fitted or top-dose-only effect, or effect the other way, or a change in a side signal; inactive = no such curve, though single readings can be large or run the other way; the % refers to the polarisation
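Steps: dispense CXXC domain solution (7 uM) → pin compounds or unlabeled HOX-A9 DNA control → 5 min ambient → add FLSN-HOX-A9 solution (50 nM) → spin → 30 min ambient → fluorescence polarization. Tris pH 7.5/NaCl/DTT/BSA buffer.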
Menin-MLL FL inh: inhibitors of human menin-MLL interaction, wild-type MLL peptide; 290,000 tested, under 10 active; Fluorescence polarization, fluorescein-MLL peptide displacement from menin; AID 1766; FP activity change, % at 61.4 µM; active = well fitted curve in the direction sought with a large enough effect in the polarisation, not every such curve was filed as active; inconclusive = small, poorly fitted or top-dose-only effect, or effect the other way, or a change in a side signal; inactive = no such curve, though single readings can be large or run the other way; the % refers to the polarisation
TexasRed fluor: alters Texas Red total fluorescence, flagging assay interference; TRb/SRC2 Texas Red total fluorescence interference; Potency, µM (top dose mostly 106 µM); 0.29% of 280,000 active; AID 1479; active = well fitted curve in either direction with a large enough effect; inconclusive = small, poorly fitted or top-dose-only effect
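Human TRb ligand-binding domain at 0.6 uM with 20 nM Texas Red SRC2 peptide in Tris buffer containing 1 uM T3 and 5% DMSO, incubated with compound 5 h at ambient temperature. Total fluorescence (555/632 nm) calculated as parallel + 2 × perpendicular.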
TRb SRC2 PPI: inhibitors of human thyroid hormone receptor beta-SRC2 interaction; TRbeta-SRC2 peptide binding, fluorescence polarization; receptor liganded with 1 µM T3; 0.065% of 280,000 active; Potency, µM (doses to about 106 µM), hits mostly inhibitors; also: nearly all actives have a fitted effect of over 50% in size
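A fluorescence polarization screen tested compounds at multiple concentrations against complex formation between 0.6 uM TRb ligand-binding domain and 20 nM Texas Red SRC2 peptide, with 1 uM T3 present; readout after 5 hr.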
Menin MLL FP TR: displaces Texas Red mutant MLL peptide from human menin; 0.23% of 270,000 active; Potency, µM (titrated, usually from 61.6 µM), hits mostly inhibitors; Menin + Texas Red MLL mutant peptide, fluorescence polarization; active = well fitted inhibition curve with a large enough effect in the polarisation, with a control signal flat, not every such curve was filed as active; inconclusive = small, poorly fitted or top-dose-only effect, or effect the other way, or a change in a side signal; inactive = no such curve, though single readings can be large or run the other way; the % refers to the polarisation
MLL CXXC FP-Fl: MLL CXXC-DNA interaction inhibition, fluorescein FP | Potency, µM (series often up to 345 µM), most hits filed as inhibitors | 70% of 200 active | shares compounds with CXXC DNA block | MLL CXXC-DNA binding, fluorescein FP; also: nearly all actives have a fitted effect of over 80% in size
MLL CXXC TxRed: inhibitors of human MLL CXXC domain-DNA interaction, Texas Red format; shares compounds with CXXC DNA block; MLL CXXC-DNA binding, Texas Red fluorescence polarization; Potency, µM (doses to about 345 µM), actives largely listed as inhibitors; 40% of 200 active; AID 624161; also: nearly all actives have a fitted effect of over 75% in size
MLL CXXC HTRF: MLL CXXC-DNA interaction inhibition, HTRF readout; shares compounds with CXXC DNA block; MLL CXXC-DNA binding, HTRF, biochemical; Potency, µM (titrated, usually from 172 µM), hits mostly inhibitors; 30% of 210 active; also: nearly all actives have a fitted effect of over 80% in size
Large screens that a line does not name were inactive (follow-up assays come after a bar, where shown). Unless noted, calls follow the shape of the dose curve; as a rule, active = well fitted curve in the direction sought with a large enough effect; inconclusive = small, poorly fitted or top-dose-only effect, or another doubt; inactive = no such curve, though single readings can be large; an effect the other way counts as inactive or inconclusive.

O=c1[nH]c(O)c(/C=C2\C=NN=C2c2ccccc2)c(=O)[nH]1	CXXC DNA block inconclusive | MLL CXXC FP-Fl inactive | MLL CXXC TxRed 126µM | MLL CXXC HTRF 48.5µM
O=P(O)(O)CCCl	none (no result: CXXC DNA block)
COc1ccc(N=Cc2c(O)n(Cc3ccccc3)c(=S)[nH]c2=O)c(OC)c1	CXXC DNA block 31.6µM, Menin-MLL FL inh inconclusive (no result: Menin MLL FP TR) | MLL CXXC FP-Fl 159µM | MLL CXXC TxRed inactive | MLL CXXC HTRF inactive
CCc1ccccc1NC(=O)NNS(=O)(=O)c1cc(C)ccc1C	CXXC DNA block 14.1µM (no result: TexasRed fluor, TRb SRC2 PPI) | MLL CXXC FP-Fl inconclusive | MLL CXXC TxRed inactive | MLL CXXC HTRF inactive
CCCCC(O)(Cn1cncn1)c1ccc(Cl)cc1Cl (stereo not given)	none (no result: CXXC DNA block, Menin-MLL FL inh, Menin MLL FP TR)
CC1=NN(c2ccccc2)C(=O)/C1=C/c1c(O)[nH]c(=O)[nH]c1=O	none
CCC(C)(c1ccc(O)cc1)c1ccc(O)cc1	none (no result: CXXC DNA block, Menin-MLL FL inh, Menin MLL FP TR)
O=P(O)(O)C(Cl)(Cl)P(=O)(O)O	CXXC DNA block 35.5µM | MLL CXXC FP-Fl inconclusive | MLL CXXC TxRed inconclusive | MLL CXXC HTRF 24.3µM
CSC1=N[C@@](C)(c2ccccc2)C(=O)N1Nc1ccccc1	none (no result: CXXC DNA block, Menin-MLL FL inh, Menin MLL FP TR)
